# Test results from ChEMBL document CHEMBL1961873, “Compounds: GSK PKIS; Assays: Nanosyn kinase panel” (2012).
# Experiments:
# [1] = molecular target: T1, Tyrosine-protein kinase receptor TYRO3 (Homo sapiens) (UniProt Q06418); conditions: at 1 µM
# T1 sequence (whole entry): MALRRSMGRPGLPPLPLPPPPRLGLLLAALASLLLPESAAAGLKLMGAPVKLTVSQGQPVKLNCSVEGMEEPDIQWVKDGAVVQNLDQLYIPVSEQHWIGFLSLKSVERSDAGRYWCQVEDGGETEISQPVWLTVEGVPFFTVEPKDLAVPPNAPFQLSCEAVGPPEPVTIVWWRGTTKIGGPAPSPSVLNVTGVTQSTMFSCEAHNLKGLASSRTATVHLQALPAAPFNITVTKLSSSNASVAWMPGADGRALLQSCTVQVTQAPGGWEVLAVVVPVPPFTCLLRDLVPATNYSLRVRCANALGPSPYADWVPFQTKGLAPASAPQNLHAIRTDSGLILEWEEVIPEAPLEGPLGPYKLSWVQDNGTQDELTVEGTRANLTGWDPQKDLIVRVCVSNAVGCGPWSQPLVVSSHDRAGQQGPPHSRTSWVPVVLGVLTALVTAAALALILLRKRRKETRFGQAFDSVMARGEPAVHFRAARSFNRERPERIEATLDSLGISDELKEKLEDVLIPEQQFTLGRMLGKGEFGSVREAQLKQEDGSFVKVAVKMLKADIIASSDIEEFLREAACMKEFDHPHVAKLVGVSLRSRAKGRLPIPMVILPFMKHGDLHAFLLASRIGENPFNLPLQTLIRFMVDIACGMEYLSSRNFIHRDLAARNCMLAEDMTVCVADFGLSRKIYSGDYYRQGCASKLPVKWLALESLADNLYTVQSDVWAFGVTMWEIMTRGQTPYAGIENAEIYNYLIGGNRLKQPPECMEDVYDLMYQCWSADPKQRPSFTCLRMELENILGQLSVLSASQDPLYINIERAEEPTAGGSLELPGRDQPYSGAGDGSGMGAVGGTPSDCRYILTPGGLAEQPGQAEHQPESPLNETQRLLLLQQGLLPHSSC
# [2] = molecular target: Tyrosine-protein kinase Yes (Homo sapiens) (UniProt P07947); conditions: at 0.1 µM
# [3] = molecular target: Tyrosine-protein kinase Yes (Homo sapiens) (UniProt P07947); conditions: at 1 µM
# [4] = molecular target: T2, Tyrosine-protein kinase ZAP-70 (Homo sapiens) (UniProt P43403); conditions: at 0.1 µM
# T2 sequence (whole entry): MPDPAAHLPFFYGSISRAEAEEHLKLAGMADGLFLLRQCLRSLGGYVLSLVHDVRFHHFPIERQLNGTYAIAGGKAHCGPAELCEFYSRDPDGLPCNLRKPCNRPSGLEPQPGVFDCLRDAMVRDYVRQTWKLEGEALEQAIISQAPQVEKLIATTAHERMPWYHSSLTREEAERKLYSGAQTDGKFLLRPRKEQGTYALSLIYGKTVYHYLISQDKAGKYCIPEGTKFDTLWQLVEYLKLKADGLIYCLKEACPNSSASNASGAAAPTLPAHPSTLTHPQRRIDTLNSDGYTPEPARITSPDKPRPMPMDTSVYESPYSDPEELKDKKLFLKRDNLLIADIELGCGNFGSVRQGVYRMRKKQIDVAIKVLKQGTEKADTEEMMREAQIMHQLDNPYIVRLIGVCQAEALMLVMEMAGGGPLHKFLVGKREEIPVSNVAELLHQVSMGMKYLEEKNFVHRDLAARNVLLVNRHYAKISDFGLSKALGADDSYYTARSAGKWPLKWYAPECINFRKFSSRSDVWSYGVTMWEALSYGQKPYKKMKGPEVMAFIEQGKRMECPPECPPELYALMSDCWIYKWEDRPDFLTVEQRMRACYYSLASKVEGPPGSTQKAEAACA
# [5] = molecular target: T2, Tyrosine-protein kinase ZAP-70 (Homo sapiens); conditions: at 1 µM
# [6] = molecular target: Serine/threonine-protein kinase B-raf (Homo sapiens) (UniProt P15056); conditions: at 0.1 µM
# [7] = molecular target: Serine/threonine-protein kinase B-raf (Homo sapiens) (UniProt P15056); conditions: at 1 µM
# [8] = test system: Serine/threonine-protein kinase B-raf (Homo sapiens), P15056 [V600E]; conditions: at 0.1 µM
# [9] = test system: Serine/threonine-protein kinase B-raf (Homo sapiens), P15056 [V600E]; conditions: at 1 µM
# [10] = molecular target: RAF proto-oncogene serine/threonine-protein kinase (Homo sapiens) (UniProt P04049); conditions: at 0.1 µM
# [11] = molecular target: RAF proto-oncogene serine/threonine-protein kinase (Homo sapiens) (UniProt P04049); conditions: at 1 µM
# [12] = molecular target: T3, Interleukin-1 receptor-associated kinase 4 (Homo sapiens) (UniProt Q9NWZ3); conditions: at 0.1 µM
# T3 sequence (whole entry): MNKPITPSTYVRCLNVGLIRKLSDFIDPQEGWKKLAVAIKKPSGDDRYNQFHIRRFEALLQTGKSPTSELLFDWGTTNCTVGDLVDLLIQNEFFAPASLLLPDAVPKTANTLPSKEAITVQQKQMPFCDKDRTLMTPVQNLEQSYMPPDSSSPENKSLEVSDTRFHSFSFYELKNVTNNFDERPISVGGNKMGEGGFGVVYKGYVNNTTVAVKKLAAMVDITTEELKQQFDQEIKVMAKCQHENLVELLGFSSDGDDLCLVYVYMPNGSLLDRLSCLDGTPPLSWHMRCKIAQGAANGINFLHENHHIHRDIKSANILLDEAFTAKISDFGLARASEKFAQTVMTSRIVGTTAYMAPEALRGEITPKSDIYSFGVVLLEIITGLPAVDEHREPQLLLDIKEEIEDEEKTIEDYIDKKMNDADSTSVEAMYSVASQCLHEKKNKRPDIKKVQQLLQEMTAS
# [13] = molecular target: T3, Interleukin-1 receptor-associated kinase 4 (Homo sapiens); conditions: at 1 µM
# [14] = molecular target: Leucine-rich repeat serine/threonine-protein kinase 2 (Homo sapiens) (UniProt Q5S007); conditions: at 0.1 µM
# [15] = molecular target: Leucine-rich repeat serine/threonine-protein kinase 2 (Homo sapiens) (UniProt Q5S007); conditions: at 1 µM
# [16] = test system: Leucine-rich repeat serine/threonine-protein kinase 2 (Homo sapiens), Q5S007 [G2019S]; conditions: at 0.1 µM
# [17] = test system: Leucine-rich repeat serine/threonine-protein kinase 2 (Homo sapiens), Q5S007 [G2019S]; conditions: at 1 µM
# Sequence of Serine/threonine-protein kinase B-raf (Homo sapiens), P15056 [V600E] (P15056 whole entry V600E): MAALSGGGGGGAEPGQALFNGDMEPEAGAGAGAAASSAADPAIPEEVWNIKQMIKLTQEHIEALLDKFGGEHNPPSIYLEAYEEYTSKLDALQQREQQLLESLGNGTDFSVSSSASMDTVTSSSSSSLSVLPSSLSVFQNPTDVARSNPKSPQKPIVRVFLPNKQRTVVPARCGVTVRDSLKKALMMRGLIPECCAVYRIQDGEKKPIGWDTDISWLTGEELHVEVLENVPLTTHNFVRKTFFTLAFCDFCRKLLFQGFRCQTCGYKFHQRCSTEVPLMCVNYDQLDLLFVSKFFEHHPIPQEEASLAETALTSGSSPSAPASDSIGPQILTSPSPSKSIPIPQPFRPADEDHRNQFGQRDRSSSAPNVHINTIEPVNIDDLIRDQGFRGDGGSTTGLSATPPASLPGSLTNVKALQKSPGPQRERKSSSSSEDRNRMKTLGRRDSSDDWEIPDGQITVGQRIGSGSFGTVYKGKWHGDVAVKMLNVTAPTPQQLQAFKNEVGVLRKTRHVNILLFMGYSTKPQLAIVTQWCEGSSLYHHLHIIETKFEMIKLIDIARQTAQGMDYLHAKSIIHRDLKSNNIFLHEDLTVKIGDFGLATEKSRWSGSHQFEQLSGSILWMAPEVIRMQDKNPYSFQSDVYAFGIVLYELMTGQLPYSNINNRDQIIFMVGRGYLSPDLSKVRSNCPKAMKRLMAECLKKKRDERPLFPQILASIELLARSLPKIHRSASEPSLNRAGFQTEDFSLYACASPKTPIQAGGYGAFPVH
# Sequence of RAF proto-oncogene serine/threonine-protein kinase (Homo sapiens) (P04049 whole entry): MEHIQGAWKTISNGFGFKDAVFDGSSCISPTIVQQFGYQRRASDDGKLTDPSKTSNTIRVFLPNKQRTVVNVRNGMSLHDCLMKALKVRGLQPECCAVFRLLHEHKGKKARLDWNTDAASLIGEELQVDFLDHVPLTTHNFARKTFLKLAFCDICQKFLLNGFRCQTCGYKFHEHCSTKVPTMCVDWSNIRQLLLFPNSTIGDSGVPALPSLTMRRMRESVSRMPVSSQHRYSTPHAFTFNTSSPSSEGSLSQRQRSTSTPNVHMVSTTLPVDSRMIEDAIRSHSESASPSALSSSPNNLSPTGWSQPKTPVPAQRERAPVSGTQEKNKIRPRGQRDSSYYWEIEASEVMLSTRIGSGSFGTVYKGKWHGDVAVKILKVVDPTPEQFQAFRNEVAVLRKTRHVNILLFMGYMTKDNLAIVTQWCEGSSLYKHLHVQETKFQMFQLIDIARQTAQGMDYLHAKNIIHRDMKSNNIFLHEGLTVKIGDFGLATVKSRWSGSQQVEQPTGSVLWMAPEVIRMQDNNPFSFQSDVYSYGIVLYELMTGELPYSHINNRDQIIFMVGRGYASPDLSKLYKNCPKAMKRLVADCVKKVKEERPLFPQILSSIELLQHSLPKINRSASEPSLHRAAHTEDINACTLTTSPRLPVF
# Sequence of Serine/threonine-protein kinase B-raf (Homo sapiens) (P15056 whole entry): as the sequence (P15056 whole entry V600E) above, with E600V counted along it
# Sequence of Leucine-rich repeat serine/threonine-protein kinase 2 (Homo sapiens), Q5S007 [G2019S] (Q5S007 whole entry G2019S): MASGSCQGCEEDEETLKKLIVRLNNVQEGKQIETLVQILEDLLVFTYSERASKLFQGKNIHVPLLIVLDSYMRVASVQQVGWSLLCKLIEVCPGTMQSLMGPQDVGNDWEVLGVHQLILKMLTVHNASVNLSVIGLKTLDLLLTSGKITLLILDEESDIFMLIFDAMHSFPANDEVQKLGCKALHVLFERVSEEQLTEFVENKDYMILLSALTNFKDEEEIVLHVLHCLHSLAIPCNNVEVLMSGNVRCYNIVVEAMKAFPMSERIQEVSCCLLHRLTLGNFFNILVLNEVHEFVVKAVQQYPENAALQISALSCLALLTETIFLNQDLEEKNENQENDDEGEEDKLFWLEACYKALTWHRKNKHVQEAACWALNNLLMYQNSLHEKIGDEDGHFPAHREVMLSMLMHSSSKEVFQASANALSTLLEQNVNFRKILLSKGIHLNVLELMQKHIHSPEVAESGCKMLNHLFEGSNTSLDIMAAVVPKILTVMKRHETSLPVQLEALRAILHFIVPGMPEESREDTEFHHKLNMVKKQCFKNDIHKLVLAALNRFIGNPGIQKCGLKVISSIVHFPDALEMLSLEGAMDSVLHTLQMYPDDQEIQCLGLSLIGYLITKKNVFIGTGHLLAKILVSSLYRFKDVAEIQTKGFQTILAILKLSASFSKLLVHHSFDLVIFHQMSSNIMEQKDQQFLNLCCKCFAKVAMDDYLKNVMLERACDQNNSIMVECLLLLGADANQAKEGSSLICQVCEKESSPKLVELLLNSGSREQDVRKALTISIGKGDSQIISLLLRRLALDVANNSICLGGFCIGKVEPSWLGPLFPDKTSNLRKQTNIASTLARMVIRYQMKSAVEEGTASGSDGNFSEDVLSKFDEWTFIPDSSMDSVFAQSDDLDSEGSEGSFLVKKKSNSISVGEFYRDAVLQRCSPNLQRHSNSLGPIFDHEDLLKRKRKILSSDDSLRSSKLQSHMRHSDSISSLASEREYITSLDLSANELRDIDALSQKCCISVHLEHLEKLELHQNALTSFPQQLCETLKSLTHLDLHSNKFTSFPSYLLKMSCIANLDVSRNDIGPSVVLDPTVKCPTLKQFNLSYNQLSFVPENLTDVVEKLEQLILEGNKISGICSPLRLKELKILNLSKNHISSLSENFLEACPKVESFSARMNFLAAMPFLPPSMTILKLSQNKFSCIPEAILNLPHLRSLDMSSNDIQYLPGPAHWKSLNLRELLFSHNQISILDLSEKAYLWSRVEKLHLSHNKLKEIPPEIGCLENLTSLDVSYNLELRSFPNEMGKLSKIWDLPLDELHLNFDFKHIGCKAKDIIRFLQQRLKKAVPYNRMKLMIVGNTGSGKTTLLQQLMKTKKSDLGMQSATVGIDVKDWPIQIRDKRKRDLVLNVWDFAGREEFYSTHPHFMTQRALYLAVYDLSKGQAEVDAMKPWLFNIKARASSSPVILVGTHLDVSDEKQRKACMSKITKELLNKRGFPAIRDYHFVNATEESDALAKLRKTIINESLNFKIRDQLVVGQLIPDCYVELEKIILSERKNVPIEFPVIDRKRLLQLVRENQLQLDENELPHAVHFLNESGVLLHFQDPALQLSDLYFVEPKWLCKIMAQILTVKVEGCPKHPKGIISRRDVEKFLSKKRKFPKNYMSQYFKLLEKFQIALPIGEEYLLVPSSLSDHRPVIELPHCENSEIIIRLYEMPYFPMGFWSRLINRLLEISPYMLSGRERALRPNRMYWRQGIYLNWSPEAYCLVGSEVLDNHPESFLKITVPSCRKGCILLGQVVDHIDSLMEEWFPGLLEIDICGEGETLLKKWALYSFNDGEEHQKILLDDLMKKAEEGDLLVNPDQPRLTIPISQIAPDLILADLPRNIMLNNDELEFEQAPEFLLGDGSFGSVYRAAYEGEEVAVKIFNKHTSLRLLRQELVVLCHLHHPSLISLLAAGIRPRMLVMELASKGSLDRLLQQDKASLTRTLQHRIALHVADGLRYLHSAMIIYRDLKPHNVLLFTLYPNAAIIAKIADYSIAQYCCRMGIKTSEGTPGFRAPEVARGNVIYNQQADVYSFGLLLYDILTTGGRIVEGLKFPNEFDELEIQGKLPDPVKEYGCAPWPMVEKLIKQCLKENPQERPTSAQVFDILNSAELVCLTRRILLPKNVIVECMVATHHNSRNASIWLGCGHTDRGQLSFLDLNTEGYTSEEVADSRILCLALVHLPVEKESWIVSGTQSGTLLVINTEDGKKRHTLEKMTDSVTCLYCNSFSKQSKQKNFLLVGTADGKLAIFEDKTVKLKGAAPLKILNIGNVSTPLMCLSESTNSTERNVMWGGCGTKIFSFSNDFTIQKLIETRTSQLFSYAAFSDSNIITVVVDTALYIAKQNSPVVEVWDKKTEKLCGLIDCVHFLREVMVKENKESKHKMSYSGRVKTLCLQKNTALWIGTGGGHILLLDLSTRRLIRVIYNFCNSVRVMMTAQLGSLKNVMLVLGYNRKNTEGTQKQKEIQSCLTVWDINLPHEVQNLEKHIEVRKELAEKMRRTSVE
# Sequence of Tyrosine-protein kinase Yes (Homo sapiens) (P07947 2-543 limits assumed): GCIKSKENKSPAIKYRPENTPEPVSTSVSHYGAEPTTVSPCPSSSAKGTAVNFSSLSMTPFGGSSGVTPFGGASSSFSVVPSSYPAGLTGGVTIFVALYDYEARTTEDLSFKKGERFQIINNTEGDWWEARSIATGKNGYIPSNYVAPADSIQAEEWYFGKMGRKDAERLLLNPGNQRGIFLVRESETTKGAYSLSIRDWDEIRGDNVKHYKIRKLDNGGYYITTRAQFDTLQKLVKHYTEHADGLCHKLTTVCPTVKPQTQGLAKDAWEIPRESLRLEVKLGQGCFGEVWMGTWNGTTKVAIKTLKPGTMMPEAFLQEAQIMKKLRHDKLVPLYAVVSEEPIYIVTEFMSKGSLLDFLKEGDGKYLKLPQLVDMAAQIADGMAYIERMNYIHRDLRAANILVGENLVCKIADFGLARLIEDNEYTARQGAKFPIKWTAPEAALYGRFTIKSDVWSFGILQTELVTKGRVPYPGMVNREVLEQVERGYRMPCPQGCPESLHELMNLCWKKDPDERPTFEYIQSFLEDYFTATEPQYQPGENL
# Sequence of Leucine-rich repeat serine/threonine-protein kinase 2 (Homo sapiens) (Q5S007 whole entry): as the sequence (Q5S007 whole entry G2019S) above, with S2019G counted along it
Structure (SMILES),inhibition [1],inhibition [2],inhibition [3],inhibition [4],inhibition [5],inhibition [6],inhibition [7],inhibition [8],inhibition [9],inhibition [10],inhibition [11],inhibition [12],inhibition [13],inhibition [14],inhibition [15],inhibition [16],inhibition [17]
CCc1cccc(CC)c1/C=C/c1cncc(C(=O)NC)c1,2.78%,3.04%,-1.48%,0.45%,0.77%,3.23%,2.6%,2.71%,2.87%,5.4%,-1.79%,-3.49%,1.51%,3.05%,4.51%,2.33%,7.93%
CS(=O)(=O)CCNCc1cc(-c2cc3c(Nc4ccc(OCc5cccc(F)c5)c(Cl)c4)ncnc3s2)cs1,4.28%,3.05%,6.33%,2.63%,1.06%,6.76%,9.8%,4.4%,5.09%,2.35%,-3.41%,2.58%,3.31%,0.31%,4.51%,1.2%,5.39%
COc1cc2ncn(-c3cc(OCCc4ccccc4)c(C(N)=O)s3)c2cc1OC,0.83%,1.03%,4.7%,0.43%,0.59%,3.24%,3.36%,3.25%,3.42%,0.38%,-9.47%,2.95%,0.72%,4.52%,10.8%,6.42%,32.5%
Cc1nnc(-c2ccc(C)c(-c3ccc(C(=O)NCc4ccc(Cl)cc4)cc3)c2)o1,3.57%,2.58%,5.29%,–,-3.27%,5.55%,4.07%,6.27%,3.85%,8.41%,-0.47%,4.09%,2.12%,-4.32%,-3.04%,-2.08%,-4%
N#Cc1ccc(Oc2nccc(-c3c(-c4ccc(F)cc4)ncn3C3CCNCC3)n2)cc1,3.55%,3.38%,3.87%,-0.57%,1.9%,6.93%,6.24%,4.98%,4.44%,-1.66%,-0.95%,2.17%,2.43%,2.8%,3.91%,4.91%,4.95%
CNC(=O)c1cncc(/C=C/c2c(C)cccc2C)c1,2.18%,6.81%,33%,-2.13%,-4.22%,0.8%,5.69%,-0.11%,2.82%,-5.49%,-0.25%,-1.78%,0.42%,-5.56%,-1.97%,-3.85%,-1.34%
CN(C)c1ccc2c(c1)/C(=C/Nc1ccc(S(N)(=O)=O)cc1)C(=O)N2,7.48%,2.8%,14.3%,2.05%,5.7%,2.49%,4.91%,2.9%,5%,3.91%,-6.53%,2.88%,0.86%,5.77%,16.7%,7.03%,36.4%
COc1cc2ncn(-c3cc(OCc4cccs4)c(C(N)=O)s3)c2cc1OC,8.04%,4.84%,21.2%,-0.46%,3.04%,1.7%,0.38%,2.45%,0.77%,1.73%,6.17%,-3.1%,1.66%,2.29%,9.04%,15.9%,54%
